# From PubChem BioAssay
# BaF3 parental: parental Ba/F3 viability inhibition as JAK2V617F counter-screen; 1.1% of 220,000 active; inhibition, % at 5.6 µM; CellTiter-Glo ATP luminescence;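 active = inhibition above a per-campaign cutoff, the mean inhibition of all tested compounds plus 3 SD, cut at about 27% in these data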
# KLF5 inhibitor: kruppel-like factor 5 inhibition; DLD-1 KLF5 promoter-luciferase reporter, luminescence; inhibition, % at 5 µM; 0.23% of 290,000 active;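 active = inhibition above a per-plate limit of that plate's mean compound inhibition plus 3 SD, cut at about 60% in these data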;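 also: higher means less KLF5 promoter-driven luciferase light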
# APP 5UTR inh: APP translation inhibition. AID 1285. inhibition, % at 2 µM. SH-SY5Y APP 5'UTR-luciferase reporter, luminescence. 0.82% of 190,000 active;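 active = inhibition above a set limit, derived from the sample mean plus 3 SD, cut at about 45% in these data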
# IEC-6 cytotox: IEC-6 cytotoxicity, counter-screen for KLF5 inhibitors | luminescence viability | inhibition, % at 5 µM | 0.78% of 290,000 active | AID 1825; in the data active = inhibition above about 22%
# Ba/F3 V617F tox: loss of viability in JAK2V617F-driven Ba/F3 cells; 1.1% of 220,000 active; inhibition, % at 5.6 µM; AID 1446; Ba/F3 EpoR-JAK2V617F viability, ATP luminescence;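 active = inhibition above the campaign mean plus 3 SD over all tested compounds, cut at about 24% in these data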;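 also: cytokine-independent growth of Ba/F3 cells driven by EpoR plus mutant JAK2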
# aSyn 5UTR inh: 5' untranslated region of α-synuclein, MLPCN primary screen. alpha-synuclein 5'UTR reporter, inhibitor activity. inhibition, % (tested at 7.5 µM). 0.82% of 300,000 active; in the data active = inhibition above about 60%;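 also: H4 neuroglioblastoma cells stably carrying SNCA 5'UTR luciferase fusion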
# Numbers stand for hits; - = inactive; . = not tested or not shown. Sampled rows, rich in hits. Any-hit rate of the full collection: about 2.2%.
SMILES,BaF3 parental,KLF5 inhibitor,APP 5UTR inh,IEC-6 cytotox,Ba/F3 V617F tox,aSyn 5UTR inh
CC12CC[C@H]3[C@@H](CCC4(O)C[C@H](O)CCC34/C=N/NC(=O)c3ccccc3O)C1(O)CCC2C1=CC(=O)OC1 (some centres not stated),-,-,.,-,-,77
N#Cc1ccc(Cn2cc(C=O)c3ccccc32)cc1,.,-,.,-,.,-
C=C1C(=O)O[C@@H]2C[C@@H](C)[C@@H]3C=CC(=O)[C@@]3(C)[C@@H](O)[C@H]12,.,.,.,.,.,119
COc1ccc(C(C)=O)cc1CC(C(=O)c1ccccc1)N(C)C (configuration not stated),-,-,-,-,-,-
CC(=O)OC(C)(C)/C=C/C(=O)[C@](C)(O)[C@H]1[C@H](O)C[C@@]2(C)[C@@H]3CC=C4[C@H](C[C@H](O)C(=O)C4(C)C)[C@]3(C)C(=O)C[C@]12C,88,83,90,98,101,.
CC(=O)c1cccc(NC2=NCC(C)S2)c1 (configuration not stated),-,-,-,-,-,-
COC(=O)C1=C(c2cc3ccccc3o2)C[C@@H]2CC[C@H]1N2C(=O)N1CCCCC1,.,.,.,.,.,66
CC/C(=N\NC(=O)Nc1ccccc1)c1c(O)n(Cc2ccccc2)c(=O)[nH]c1=O,-,-,.,-,-,-
c1ccc2c(CN3CCCCCCC3)c[nH]c2c1,38,-,-,-,49,-
Cc1nc2c(-c3ccccc3)c(C)nn2c(C)c1CCC(=O)N1CCC2(CC1)OCCO2,-,-,-,-,-,-
CC(=Nc1ccc2c(c1)CCC2)c1c(O)n(-c2ccccc2)c(=O)[nH]c1=O,-,-,.,-,-,-
CCOc1ccc(-c2cc(C)[n+](CCc3ccc(OC)c(OC)c3)c(-c3ccc(OCC)cc3)c2)cc1,.,-,.,-,.,-
C=C(C=O)CC1CC(O)[C@]2(C)OC3CC4OC5C[C@]6(C)O[C@]7(C)CCC8OC9C[C@]%10(C)OC%11C(C)=CC(=O)OC%11CC%10OC9C[C@@H](C)C8OC7CC6O[C@]5(C)CC5OC5C4OC3CC2O1 (some centres not stated),97,-,96,-,97,114
COc1ccc(C(=O)N/N=C/C23CC[C@@H](O)CC2(O)CC[C@@H]2[C@@H]3CCC3(C)C(C4=CC(=O)OC4)CCC23O)cc1 (some centres not stated),-,-,.,-,-,89
Clc1ccc(C[n+]2c(-c3ccccc3)cc(-c3ccccc3)cc2-c2ccccc2)cc1,.,.,.,.,.,-
O=Cc1cn(Cc2cccc([N+](=O)[O-])c2)c2ccccc12,-,-,-,-,-,94
COc1ccc(C2C(C(=O)N3CCC4(CC3)OCCO4)CC(=O)N2c2ccc(OC)cc2)cc1 (configuration not stated),-,-,-,-,-,.
CN/C=C(/Cl)P(=O)(OC(C)C)OC(C)C,.,.,.,.,.,-
CC(=O)Nc1ccc(OC(=O)N2CCCCC2)cc1,-,-,-,-,-,69
CN(C)c1ccc(C(=O)N/N=C/C23CC[C@@H](O)CC2(O)CC[C@@H]2[C@@H]3CCC3(C)C(C4=CC(=O)OC4)CCC23O)cc1 (some centres not stated),-,-,.,-,-,95
CCOc1ccc(-c2cc(C)[n+](CCO)c(-c3ccc(OCC)cc3)c2)cc1,72,-,-,-,57,-
CC[n+]1c(/C=C/N(C)c2ccccc2)sc2ccc(Cl)cc21,72,-,-,-,80,-
COc1ccc(C(=O)c2nc3ccccc3n2C(C)C)cc1,-,-,-,-,-,-
CCC12C=CCN3CCC4(c5cc(Br)c(OC)cc5N(C)C4C(O)(C(=O)OC)C1OC(C)=O)C32 (configuration not stated),-,-,-,-,-,-
COc1ccccc1CCNCc1cc2c(cc1[N+](=O)[O-])OCO2,-,-,-,-,-,-
SMILES,BaF3 parental,KLF5 inhibitor,APP 5UTR inh,IEC-6 cytotox,Ba/F3 V617F tox,aSyn 5UTR inh
Cc1cc(C)[n+](C2C3CC4CC(C3)CC2C4)o1 (configuration not stated),66,-,-,-,68,-
O=CNc1ccc(OP(=O)(Oc2ccccc2)Oc2ccccc2)cc1,.,-,.,-,.,-
CC(=O)c1cn(Cc2ccccc2F)c2ccccc12,.,-,.,-,.,-
COC(=O)c1nc(-c2ccc3c(n2)C(=O)C(N)=C(OC)C3=O)c(N)c(-c2ccc(OC)c(OC)c2O)c1C,-,-,.,-,-,97
C1=C(c2c[nH]c3ccccc23)CCN(Cc2ccccc2)C1,76,-,-,-,97,-
O=[N+]([O-])c1ccc(CN2CC=C(c3ccccc3)CC2)cc1,.,-,.,-,.,-
O=[N+]([O-])c1ccc(NCCCN2CCOCC2)nc1,.,-,.,-,.,-
CC12CC[C@H]3[C@@H](CCC4(O)C[C@H](O)CCC34/C=N/NC(=O)c3ccccc3F)C1(O)CCC2C1=CC(=O)OC1 (some centres not stated),-,-,.,-,-,64
O=Cc1cn(Cc2ccccc2F)c2ccccc12,-,-,-,-,-,-
CCC(C)N1C(=O)NC(=O)C2(Cc3c(ccc4ccccc34)N(C)C2)C1=O (configuration not stated),-,-,-,-,-,-
CN1CCN(C(=O)COc2ccc(S(=O)(=O)NC3CCCCC3)cc2Cl)CC1,.,-,.,-,.,-
CCOC(=O)/C(CCCN(CC)CC)=N\O,-,-,-,-,-,-
CC12CC[C@H]3[C@@H](CCC4(O)C[C@H](O)CCC34/C=N/NC(=O)c3ccc(O)cc3)C1(O)CCC2C1=CC(=O)OC1 (some centres not stated),-,-,.,-,-,-
Nc1ncnc2c1ccn2[C@@H]1O[C@H](CO)[C@@H](O)[C@H]1O,.,.,.,.,.,107
O=[N+]([O-])c1ccccc1-c1cc(-c2ccccc2)cc(-c2ccccc2)[n+]1Cc1ccccc1Cl,.,.,.,.,.,64
Cc1cccc(Cn2cc(C=O)c3ccccc32)c1,.,-,.,-,.,68
Cc1nc2cc(-c3cccc(F)c3)nn2c(C)c1CCC(=O)N1CCC2(CC1)OCCO2,-,-,-,-,-,77
CP(C)(=O)CCC(=O)O,36,-,-,-,-,-
CN1CC=C(c2c[nH]c3ccccc23)CC1,61,-,-,-,29,-
CCn1c(NN=O)nc2ccccc21,-,-,-,-,-,74
O=C1OCc2cc(N=Nc3c(O)[nH]c(=O)[nH]c3=O)ccc21,-,-,.,-,-,-
CCC[N+]12CCC(CC1)C(=C(c1ccccc1)c1ccccc1)C2,36,-,-,-,-,-
NC(=S)c1cn(C2OC(CO)C(O)C2O)c2ncnc(N)c12 (configuration not stated),104,110,.,100,99,105
CCCC[N+]12CCC(CC1)C(=C(c1ccccc1)c1ccccc1)C2,-,-,-,-,-,-
CC1=C(C/C(C)=C/c2ccccc2)/C(=C/CO)[C@@H]2OC(=O)O[C@]2(C)C12CC2,.,.,.,.,.,-
c1ccc2c(CN3CCN(C4CCCCC4)CC3)c[nH]c2c1,-,-,-,-,-,-
